Reference: PubChem BioAssay (NCI)
The panel holds about 83,000 compounds, 20% with a hit somewhere; the sample as a whole holds those more often.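 Treatment: one concentration, 48 hours, 96-well format. Scoring: percent growth, with anything below 10 considered active.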 Values without a mark were called inactive. Calls of active or inactive are those of the source.

Columns and labels:
Test in all cases: NCI-60 one-dose screen, 48 h (100 = growth as untreated, 0 = no growth, -100 = all killed)
Conditions in all cases: 10 µM unless noted
T-47D breast = tested on: T-47D breast
BT-549 breast = tested on: BT-549 breast
MDA-MB-435 melanoma = tested on: MDA-MB-435 melanoma
SW-620 colon = tested on: SW-620 colon
MCF7 breast = tested on: MCF7 breast
HCT-116 colon = tested on: HCT-116 colon
HCC-2998 colon = tested on: HCC-2998 colon
KM12 colon = tested on: KM12 colon

Nc1ncc(-c2ccc(NS(=O)(=O)c3ccc(Cl)c(Cl)c3)cc2)[nH]1
growth (T-47D breast): 76.7%
growth (BT-549 breast): 69.9%
growth (MDA-MB-435 melanoma): 96.4%
growth (SW-620 colon): 91.3%
growth (MCF7 breast): 75%
growth (HCT-116 colon): 99.3%
growth (HCC-2998 colon): 91.2%
growth (KM12 colon): 89.6%

N=c1c2cc(-c3ccccc3)oc2ncn1/N=C/c1ccc(Br)cc1
growth (T-47D breast): 79.6%
growth (BT-549 breast): 101%
growth (MDA-MB-435 melanoma): 61.6%
growth (SW-620 colon): 31%
growth (MCF7 breast): 65.6%
growth (HCT-116 colon): 50.7%
growth (KM12 colon): 23.9%

O=C(CCn1c[n+](CC(=O)c2ccc(F)cc2)c2ccccc21)Nc1cccc2cccnc12
growth (T-47D breast): 53.9%
growth (BT-549 breast): 69.9%
growth (MDA-MB-435 melanoma): 79%
growth (SW-620 colon): 92.3%
growth (MCF7 breast): 68%
growth (HCT-116 colon): 53.1%
growth (HCC-2998 colon): 87%
growth (KM12 colon): 76%

COc1ccc2c(c1)c(-c1cc(N)n3nc(-c4cn(C)c5ccc(OC)cc45)cc3n1)cn2C
growth (T-47D breast): 96.2%
growth (BT-549 breast): 117%
growth (MDA-MB-435 melanoma): 112%
growth (SW-620 colon): -20.6% (active)
growth (MCF7 breast): 32.5%
growth (HCT-116 colon): -4.19% (active)
growth (HCC-2998 colon): 114%
growth (KM12 colon): 96.9%

O=C(NNc1nc2cc(F)ccc2n2c(CN3CCCC3)ccc12)c1cnccn1
growth (T-47D breast): 15.4%
growth (BT-549 breast): 24.1%
growth (MDA-MB-435 melanoma): 34.4%
growth (SW-620 colon): 22.3%
growth (MCF7 breast): 4.57% (active)
growth (HCT-116 colon): 11.1%
growth (KM12 colon): 20.3%

COc1ccc(-n2c(SCc3n[nH]c(=S)o3)nc3ccc(Cl)cc3c2=O)cc1
growth (T-47D breast): 97.6%
growth (BT-549 breast): 115%
growth (MDA-MB-435 melanoma): 94.8%
growth (SW-620 colon): 97.8%
growth (MCF7 breast): 90.6%
growth (HCT-116 colon): 104%
growth (KM12 colon): 98.6%

Cc1nn(-c2ccccc2)c2ncnc(N/N=C/c3cccc(O)c3)c12
growth (T-47D breast): 17.8%
growth (BT-549 breast): 46.8%
growth (MDA-MB-435 melanoma): 3.94% (active)
growth (SW-620 colon): 34%
growth (MCF7 breast): 17.8%
growth (HCT-116 colon): 24%
growth (KM12 colon): 29.3%

C=C1CC[C@@H]2[C@](C)(CO)[C@H](O)CC[C@@]2(C)[C@@H]1C/C(O)=C1\CCOC1=O
growth (T-47D breast): 96.6%
growth (BT-549 breast): 109%
growth (MDA-MB-435 melanoma): 94.6%
growth (SW-620 colon): 94.9%
growth (MCF7 breast): 77%
growth (HCT-116 colon): 95.4%
growth (HCC-2998 colon): 104%
growth (KM12 colon): 111%

Cc1ccc(-n2cc(/C=N/NC(=O)c3ccncc3)c(-c3ccc(S(C)(=O)=O)cc3)n2)cc1
growth (T-47D breast): 93.1%
growth (BT-549 breast): 74.1%
growth (MDA-MB-435 melanoma): 23.6%
growth (SW-620 colon): 64.6%
growth (MCF7 breast): 72.2%
growth (HCT-116 colon): 61.1%
growth (KM12 colon): 58%

Cc1nn(-c2ccccc2)c2ncnc(N/N=C/c3ccccc3O)c12
growth (T-47D breast): 15.6%
growth (BT-549 breast): 25.6%
growth (MDA-MB-435 melanoma): 16.3%
growth (SW-620 colon): 26.2%
growth (MCF7 breast): 9.62% (active)
growth (HCT-116 colon): 20.9%
growth (KM12 colon): 16.7%

Cc1cccc2c3c(sc12)C(c1ccc(F)cc1)C(C#N)=C(/N=C/c1ccc(Cl)cc1)O3 (stereo not drawn)
growth (T-47D breast): 56.7%
growth (BT-549 breast): -26.5% (active)
growth (MDA-MB-435 melanoma): -12.4% (active)
growth (SW-620 colon): 19.6%
growth (MCF7 breast): 14.1%
growth (HCT-116 colon): 2.26% (active)
growth (KM12 colon): 15.7%

CCn1c(SCC(=O)Nc2cccc(C(=O)/C=C/c3ccccc3Cl)c2)nc2ccccc2c1=O
growth (T-47D breast): 81.3%
growth (BT-549 breast): 105%
growth (MDA-MB-435 melanoma): 98.6%
growth (SW-620 colon): 72.8%
growth (MCF7 breast): 17.1%
growth (HCT-116 colon): -26.3% (active)
growth (HCC-2998 colon): 91%
growth (KM12 colon): 85.3%

COc1ccccc1-n1cc(C#N)c(N)c1C(=O)c1ccc(C)cc1
growth (T-47D breast): 82.1%
growth (BT-549 breast): 83.9%
growth (MDA-MB-435 melanoma): 5.3% (active)
growth (SW-620 colon): 52.4%
growth (MCF7 breast): 51.3%
growth (HCT-116 colon): 76.8%
growth (KM12 colon): 59.6%

CC[C@@H](CO)Nc1ccc2ncc(C#Cc3cncc(C(=O)Nc4ccc(CN5CCN(C)CC5)c(C(F)(F)F)c4)c3)n2n1
growth (T-47D breast): -75.8% (active)
growth (BT-549 breast): -91.7% (active)
growth (MDA-MB-435 melanoma): -88% (active)
growth (SW-620 colon): -44.8% (active)
growth (MCF7 breast): -69.6% (active)
growth (HCT-116 colon): -92.5% (active)
growth (KM12 colon): -34.1% (active)

Cc1cccc(/C=C/C(=O)Nc2ncc(Cc3cccc(C)c3)s2)c1
growth (T-47D breast): 32.7%
growth (BT-549 breast): 66.6%
growth (MDA-MB-435 melanoma): -70.2% (active)
growth (SW-620 colon): 16.8%
growth (MCF7 breast): 15.1%
growth (HCT-116 colon): 23.1%
growth (KM12 colon): 6.43% (active)

COc1cc(-c2nn(C(C)(C)C)cc2-c2ccnc(NCCCNS(=O)(=O)c3ccccc3)n2)ccc1Cl
growth (T-47D breast): 82.3%
growth (BT-549 breast): 81.1%
growth (MDA-MB-435 melanoma): 84%
growth (SW-620 colon): 90.3%
growth (MCF7 breast): 70.1%
growth (HCT-116 colon): 59.9%
growth (KM12 colon): 86.5%

CCCCCc1ccc(S(=O)(=O)Nc2cccc(-c3csc(NC(=O)CN4CCN(C)CC4)n3)c2)cc1
growth (T-47D breast): 67.2%
growth (BT-549 breast): 93.4%
growth (MDA-MB-435 melanoma): 45.3%
growth (SW-620 colon): 46.5%
growth (MCF7 breast): 26.2%
growth (HCT-116 colon): 16.9%
growth (KM12 colon): 65.8%

COc1cc(/C=C2\C(=O)Nc3cc(Cl)ccc32)ccc1OCc1ccc(F)cc1
growth (T-47D breast): 94.1%
growth (BT-549 breast): 95.7%
growth (MDA-MB-435 melanoma): 103%
growth (SW-620 colon): 98.2%
growth (MCF7 breast): 57.1%
growth (HCT-116 colon): 92.9%
growth (HCC-2998 colon): 96.8%
growth (KM12 colon): 102%

CC(=O)C1=C(C)NC(NNC(N)=S)=NC1c1ccccc1 (stereo not drawn)
growth (T-47D breast): 103%
growth (BT-549 breast): 92.2%
growth (MDA-MB-435 melanoma): 99.2%
growth (SW-620 colon): 96.8%
growth (MCF7 breast): 101%
growth (HCT-116 colon): 94.9%
growth (KM12 colon): 102%

N#Cc1cccc(CN2CCC3=C(C2)C(=O)N(Cc2ccc(Cl)cc2)C2=NCCCN23)c1
growth (T-47D breast): 21.2%
growth (BT-549 breast): 64%
growth (MDA-MB-435 melanoma): 20.3%
growth (SW-620 colon): 36.1%
growth (MCF7 breast): 14.2%
growth (HCT-116 colon): 22.5%
growth (KM12 colon): 38.8%

C=CCn1c(SCC(=O)Nc2ccc(C(=O)/C=C/c3cccc([N+](=O)[O-])c3)cc2)nnc1-c1c[nH]c2ccccc12
growth (T-47D breast): 59.8%
growth (BT-549 breast): 117%
growth (MDA-MB-435 melanoma): 98.4%
growth (SW-620 colon): 98.7%
growth (MCF7 breast): 25.4%
growth (HCT-116 colon): -32.6% (active)
growth (HCC-2998 colon): 86%
growth (KM12 colon): 93.4%

NC(N)=Nc1ccc(Oc2cccc(NC(N)=Nc3ccc(Br)c(C(F)(F)F)c3)c2)cc1
growth (T-47D breast): 55.5%
growth (BT-549 breast): 45.9%
growth (MDA-MB-435 melanoma): 57.5%
growth (SW-620 colon): 53.4%
growth (MCF7 breast): 32.2%
growth (HCT-116 colon): 42.9%
growth (KM12 colon): 20.4%

COc1cc2nc(Cl)nc(Nc3cccc(C4=Nc5c(N)nc(N)nc5NC(c5ccc6c(c5)OCO6)C4)c3)c2cc1OC (stereo not drawn)
growth (T-47D breast): 68.9%
growth (BT-549 breast): 76.8%
growth (MDA-MB-435 melanoma): 88.5%
growth (SW-620 colon): 76.9%
growth (MCF7 breast): 54%
growth (HCT-116 colon): 55.3%
growth (KM12 colon): 46.8%

COc1ccc(COc2ccc(/C=C3\C(=O)Nc4ccccc43)cc2OC)cc1
growth (T-47D breast): 113%
growth (BT-549 breast): 92.1%
growth (MDA-MB-435 melanoma): 106%
growth (SW-620 colon): 99.1%
growth (MCF7 breast): 94%
growth (HCT-116 colon): 108%
growth (KM12 colon): 104%

Cc1ccc2c(c1)C13C(=C2Br)CCCN1C(=O)c1ccccc13 (stereo not drawn)
growth (T-47D breast): 86.8%
growth (BT-549 breast): 104%
growth (MDA-MB-435 melanoma): 54.8%
growth (SW-620 colon): 93.7%
growth (MCF7 breast): 74.3%
growth (HCC-2998 colon): 113%
growth (KM12 colon): 91.5%

Oc1cccc2ccc(-c3nnc(SCc4ccc(O)c5ncccc45)o3)nc12
growth (T-47D breast): 16%
growth (BT-549 breast): 15.9%
growth (MDA-MB-435 melanoma): 12%
growth (SW-620 colon): 19.2%
growth (MCF7 breast): 4.96% (active)
growth (HCC-2998 colon): 27.6%
growth (KM12 colon): 8.28% (active)

O=C1CCCc2nc(Nc3ccc(S(=O)(=O)Nc4ccc([N+](=O)[O-])cc4)cc3)ncc21
growth (T-47D breast): 105%
growth (BT-549 breast): 117%
growth (MDA-MB-435 melanoma): 104%
growth (SW-620 colon): 102%
growth (MCF7 breast): 95.2%
growth (HCC-2998 colon): 110%
growth (KM12 colon): 98.3%

CC1(C)NCCC[C@]2(C)[C@H]3C/C(=N\O)C4[C@@H]5C[C@@](C)(CO)CC[C@]5(C)CC[C@@]4(C)[C@]3(C)CC[C@@H]12 (stereo partly drawn)
growth (T-47D breast): 85.3%
growth (BT-549 breast): 97.6%
growth (MDA-MB-435 melanoma): 111%
growth (SW-620 colon): 103%
growth (MCF7 breast): 86.9%
growth (HCC-2998 colon): 105%
growth (KM12 colon): 104%

COc1cc(OC)c(/C=C/S(=O)(=O)Cc2ccc(OC)c(NC(=O)CCC(=O)NO)c2)c(OC)c1
growth (T-47D breast): 86.4%
growth (BT-549 breast): 14.5%
growth (MDA-MB-435 melanoma): -2.23% (active)
growth (SW-620 colon): 21.7%
growth (MCF7 breast): 11.9%
growth (HCC-2998 colon): 10.3%
growth (KM12 colon): 7.24% (active)

COC(=O)C[Se]C(=O)Cc1c(C)n(C(=O)c2ccc(Cl)cc2)c2ccc(OC)cc12
growth (T-47D breast): 83%
growth (BT-549 breast): 102%
growth (MDA-MB-435 melanoma): 39.6%
growth (SW-620 colon): 62.4%
growth (MCF7 breast): 28.2%
growth (HCC-2998 colon): 58.3%
growth (KM12 colon): 26.4%

Cn1ccnc1C(=O)/C=C/c1ccc(CNC(=O)c2ccc(Cl)cc2)cc1
growth (T-47D breast): 34%
growth (BT-549 breast): 16.5%
growth (MDA-MB-435 melanoma): 22.6%
growth (SW-620 colon): 9.22% (active)
growth (MCF7 breast): 10.5%
growth (HCT-116 colon): -1.09% (active)
growth (KM12 colon): 9.07% (active)

CC(=O)c1cc(C(=O)N2c3ccccc3Sc3ccccc32)n2ccc3ccccc3c12
growth (T-47D breast): 27.5%
growth (BT-549 breast): 37%
growth (MDA-MB-435 melanoma): 0.748% (active)
growth (SW-620 colon): 26.3%
growth (MCF7 breast): 17.8%
growth (HCC-2998 colon): 74.9%
growth (KM12 colon): 31.7%

O=C1CC(=O)N2CSCN(C(c3ccccc3)c3nc4ncncc4[nH]3)C2=N1 (stereo not drawn)
growth (T-47D breast): 98.8%
growth (BT-549 breast): 105%
growth (MDA-MB-435 melanoma): 107%
growth (SW-620 colon): 102%
growth (MCF7 breast): 93.9%
growth (HCC-2998 colon): 99.4%
growth (KM12 colon): 103%
